Test in all cases: DAPPL (digital affinity profiling via proximity ligation, sequencing); 10 mM Tris-HCl pH 7.5, 50 mM NaCl, 1 mM DTT, 4% glycerol, room temperature, 30 min; GST-TFs on glutathione beads, 16-mer random dsDNA library, 0.1% formaldehyde crosslink after washing; high values mean tight binding
One experiment deals with T1, FLI1 (Homo sapiens, UniProt Q01543 1-452).
T1 sequence: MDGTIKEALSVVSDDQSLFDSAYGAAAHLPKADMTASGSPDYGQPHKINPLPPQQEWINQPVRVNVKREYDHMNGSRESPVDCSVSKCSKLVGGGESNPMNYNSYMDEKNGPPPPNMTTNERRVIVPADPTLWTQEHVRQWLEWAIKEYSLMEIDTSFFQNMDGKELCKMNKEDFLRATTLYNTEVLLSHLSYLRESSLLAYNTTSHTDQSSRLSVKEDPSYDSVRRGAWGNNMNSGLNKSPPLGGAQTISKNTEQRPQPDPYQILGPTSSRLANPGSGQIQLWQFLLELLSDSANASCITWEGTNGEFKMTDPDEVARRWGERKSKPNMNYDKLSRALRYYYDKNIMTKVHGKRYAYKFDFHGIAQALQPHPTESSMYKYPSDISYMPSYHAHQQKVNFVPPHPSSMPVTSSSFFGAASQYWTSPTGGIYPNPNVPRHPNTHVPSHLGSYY
As to conditions: protein: recombinant; tags: N-terminal GST; dsDNA, one strand shown. The method in brief:
(§1)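 In yeast, human transcription factors were expressed with a GST fusion, then pulled down on glutathione beads and given DNA barcodes. Pooled with a tag-only sample, they were exposed to 200 nmole of a 16-mer random double-stranded DNA library (Tris/NaCl/DTT/glycerol buffer, room temperature, 30 min), washed, crosslinked with 0.1% formaldehyde, proximity-ligated using BsaI/T4 ligase for 1 h at 37 °C, PCR-amplified and read on an Illumina NextSeq500. Each hexamer's frequency of reads for a factor, divided by the matching frequency for the tag-only sample, gives the binding signal.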

The target in another experiment is T2, ELK1 (Homo sapiens, UniProt P19419 1-428).
T2 sequence: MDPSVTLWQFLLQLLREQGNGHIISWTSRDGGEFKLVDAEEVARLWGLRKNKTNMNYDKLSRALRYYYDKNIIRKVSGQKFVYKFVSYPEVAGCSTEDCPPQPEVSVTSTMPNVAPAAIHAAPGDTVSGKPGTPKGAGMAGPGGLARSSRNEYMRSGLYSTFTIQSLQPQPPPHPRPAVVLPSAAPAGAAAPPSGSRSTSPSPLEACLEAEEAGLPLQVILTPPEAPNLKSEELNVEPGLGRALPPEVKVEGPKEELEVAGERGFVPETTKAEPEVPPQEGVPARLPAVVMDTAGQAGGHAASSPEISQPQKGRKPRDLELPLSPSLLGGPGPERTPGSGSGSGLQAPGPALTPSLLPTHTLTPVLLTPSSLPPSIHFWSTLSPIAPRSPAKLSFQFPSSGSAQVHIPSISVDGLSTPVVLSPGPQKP
The following applies: protein: recombinant; tags: N-terminal GST; dsDNA, one strand shown. A digest of the protocol: as §1

The target of another experiment is T3, GABPA (Homo sapiens, UniProt Q06546 1-454).
T3 sequence: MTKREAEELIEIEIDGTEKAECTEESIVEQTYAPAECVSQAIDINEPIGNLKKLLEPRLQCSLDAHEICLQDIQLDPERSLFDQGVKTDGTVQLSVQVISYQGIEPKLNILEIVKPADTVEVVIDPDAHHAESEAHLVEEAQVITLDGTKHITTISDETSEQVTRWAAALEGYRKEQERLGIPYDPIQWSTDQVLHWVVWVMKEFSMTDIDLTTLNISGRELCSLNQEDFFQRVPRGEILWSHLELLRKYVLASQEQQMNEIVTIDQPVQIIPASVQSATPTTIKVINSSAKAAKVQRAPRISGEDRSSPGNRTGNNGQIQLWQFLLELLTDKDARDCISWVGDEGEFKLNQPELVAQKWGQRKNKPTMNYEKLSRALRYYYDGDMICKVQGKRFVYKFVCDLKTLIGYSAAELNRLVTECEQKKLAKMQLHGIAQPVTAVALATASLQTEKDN
As to conditions: protein: recombinant; tags: N-terminal GST; dsDNA, one strand shown. A digest of the protocol: as §1

The next experiment addresses T4, ERG (Homo sapiens, UniProt P11308 1-479).
T4 sequence: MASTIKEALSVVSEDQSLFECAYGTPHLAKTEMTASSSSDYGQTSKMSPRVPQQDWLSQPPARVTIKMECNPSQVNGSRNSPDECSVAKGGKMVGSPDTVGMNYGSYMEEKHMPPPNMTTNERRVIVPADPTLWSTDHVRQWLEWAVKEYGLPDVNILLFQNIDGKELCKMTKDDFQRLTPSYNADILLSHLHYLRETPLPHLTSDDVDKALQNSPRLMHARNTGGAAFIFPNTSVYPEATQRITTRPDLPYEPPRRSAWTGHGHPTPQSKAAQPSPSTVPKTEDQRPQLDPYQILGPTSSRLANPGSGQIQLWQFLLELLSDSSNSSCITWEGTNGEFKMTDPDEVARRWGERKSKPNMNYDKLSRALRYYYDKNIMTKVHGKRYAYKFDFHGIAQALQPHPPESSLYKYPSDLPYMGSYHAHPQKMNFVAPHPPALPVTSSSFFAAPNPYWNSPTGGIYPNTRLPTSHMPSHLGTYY
The following applies: protein: recombinant; tags: N-terminal GST; dsDNA, one strand shown. A digest of the protocol:
as §1

The next experiment addresses ELF1 (Homo sapiens, UniProt P32519 1-619). As to conditions: protein: recombinant; tags: N-terminal GST; dsDNA, one strand shown. The method in brief:
as §1

In the next experiment the target is T5, EHF (Homo sapiens, UniProt Q9NZC4 1-300).
T5 sequence: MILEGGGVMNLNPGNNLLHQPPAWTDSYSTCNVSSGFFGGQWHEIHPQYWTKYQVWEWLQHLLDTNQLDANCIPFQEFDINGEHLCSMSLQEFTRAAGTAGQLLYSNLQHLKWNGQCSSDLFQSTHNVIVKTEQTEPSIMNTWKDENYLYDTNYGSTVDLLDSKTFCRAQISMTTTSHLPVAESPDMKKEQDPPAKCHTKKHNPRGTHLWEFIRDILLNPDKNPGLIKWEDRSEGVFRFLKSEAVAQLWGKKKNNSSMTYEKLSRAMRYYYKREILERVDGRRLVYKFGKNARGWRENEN
As to conditions: protein: recombinant; tags: N-terminal GST; dsDNA, one strand shown. The method in brief:
as §1

In the next experiment the target is SPI1 (Homo sapiens, UniProt P17947 1-270). As to conditions: protein: recombinant; tags: N-terminal GST; dsDNA, one strand shown. The method in brief:
as §1

The target in another experiment is SPIB (Homo sapiens, UniProt Q01892 1-262). The following applies: protein: recombinant; tags: N-terminal GST; dsDNA, one strand shown. A digest of the protocol:
as §1

Another experiment addresses T6, ELK3 (Homo sapiens, UniProt P41970 1-407).
T6 sequence: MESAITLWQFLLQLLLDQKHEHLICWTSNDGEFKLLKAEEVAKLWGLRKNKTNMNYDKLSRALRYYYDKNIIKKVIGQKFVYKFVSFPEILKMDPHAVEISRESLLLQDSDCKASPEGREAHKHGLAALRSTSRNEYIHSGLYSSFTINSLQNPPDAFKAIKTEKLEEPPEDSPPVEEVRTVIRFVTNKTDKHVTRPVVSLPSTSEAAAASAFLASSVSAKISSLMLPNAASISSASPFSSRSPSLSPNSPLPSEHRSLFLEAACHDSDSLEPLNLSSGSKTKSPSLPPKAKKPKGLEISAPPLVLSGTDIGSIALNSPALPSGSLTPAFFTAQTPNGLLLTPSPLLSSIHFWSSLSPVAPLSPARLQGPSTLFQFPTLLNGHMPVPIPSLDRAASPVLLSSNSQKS
The following applies: protein: recombinant; tags: N-terminal GST; dsDNA, one strand shown. The method in brief: as §1

Another experiment concerns the target T7, FEV (Homo sapiens, UniProt Q99581 1-238).
T7 sequence: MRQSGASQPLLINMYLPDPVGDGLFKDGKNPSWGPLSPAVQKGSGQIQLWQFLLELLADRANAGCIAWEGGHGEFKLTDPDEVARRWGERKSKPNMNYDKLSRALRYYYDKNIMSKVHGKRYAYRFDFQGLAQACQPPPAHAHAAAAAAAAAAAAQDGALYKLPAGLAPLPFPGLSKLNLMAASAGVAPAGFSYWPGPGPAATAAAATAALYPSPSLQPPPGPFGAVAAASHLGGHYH
The following applies: protein: recombinant; tags: N-terminal GST; dsDNA, one strand shown. A digest of the protocol:
as §1

The next experiment concerns the target ETV5 (Homo sapiens, UniProt P41161 1-510). The following applies: protein: recombinant; tags: N-terminal GST; dsDNA, one strand shown. A digest of the protocol:
as §1

The next experiment concerns the target HSF1 (Homo sapiens, UniProt Q00613 1-529). As to conditions: protein: recombinant; tags: N-terminal GST; chain copies: 3; dsDNA, one strand shown. A digest of the protocol: as §1
Another experiment addresses T8, SPIC (Homo sapiens, UniProt Q8N5J4 1-248).
T8 sequence: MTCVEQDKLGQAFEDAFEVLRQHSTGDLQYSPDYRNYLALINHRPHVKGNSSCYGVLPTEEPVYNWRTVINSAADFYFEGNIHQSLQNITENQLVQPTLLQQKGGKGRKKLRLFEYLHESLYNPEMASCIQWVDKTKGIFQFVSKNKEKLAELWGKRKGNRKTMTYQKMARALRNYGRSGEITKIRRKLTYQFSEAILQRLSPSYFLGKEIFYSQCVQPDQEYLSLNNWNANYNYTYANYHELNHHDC
The following applies: protein: recombinant; tags: N-terminal GST; dsDNA, one strand shown. The method in brief:
as §1

The next experiment addresses ELF4 (Homo sapiens, UniProt Q99607 1-663). As to conditions: protein: recombinant; tags: N-terminal GST; dsDNA, one strand shown. The method in brief:
as §1

Another experiment addresses T9, ELK4 (Homo sapiens, UniProt P28324-2 1-405).
T9 sequence: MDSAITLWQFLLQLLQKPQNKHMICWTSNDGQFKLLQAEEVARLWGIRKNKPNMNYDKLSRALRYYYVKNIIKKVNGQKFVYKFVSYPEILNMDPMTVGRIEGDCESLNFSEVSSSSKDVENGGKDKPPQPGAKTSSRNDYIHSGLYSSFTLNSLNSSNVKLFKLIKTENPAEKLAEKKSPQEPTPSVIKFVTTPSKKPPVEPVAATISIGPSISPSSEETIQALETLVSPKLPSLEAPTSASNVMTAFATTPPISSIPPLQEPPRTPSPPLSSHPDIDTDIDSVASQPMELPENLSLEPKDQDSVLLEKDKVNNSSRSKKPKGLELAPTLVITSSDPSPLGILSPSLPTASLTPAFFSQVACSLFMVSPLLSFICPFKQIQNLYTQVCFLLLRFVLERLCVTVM
The following applies: protein: recombinant; tags: N-terminal GST; dsDNA, one strand shown. The method in brief:
as §1

In the next experiment the target is T10, ETV2 (Homo sapiens, UniProt O00321 1-342).
T10 sequence: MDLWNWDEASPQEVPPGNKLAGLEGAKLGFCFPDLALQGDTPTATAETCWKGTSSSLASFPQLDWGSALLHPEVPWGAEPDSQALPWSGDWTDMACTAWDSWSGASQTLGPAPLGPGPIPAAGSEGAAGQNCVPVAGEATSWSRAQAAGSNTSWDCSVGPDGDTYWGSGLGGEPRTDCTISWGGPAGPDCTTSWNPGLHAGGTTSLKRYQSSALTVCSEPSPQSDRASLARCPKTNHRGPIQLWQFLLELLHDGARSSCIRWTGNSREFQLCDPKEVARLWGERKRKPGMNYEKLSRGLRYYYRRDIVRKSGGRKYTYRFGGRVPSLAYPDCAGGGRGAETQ
As to conditions: protein: recombinant; tags: N-terminal GST; dsDNA, one strand shown. The method in brief: as §1

In another experiment the target is T11, ELF3 (Homo sapiens, UniProt P78545 1-371).
T11 sequence: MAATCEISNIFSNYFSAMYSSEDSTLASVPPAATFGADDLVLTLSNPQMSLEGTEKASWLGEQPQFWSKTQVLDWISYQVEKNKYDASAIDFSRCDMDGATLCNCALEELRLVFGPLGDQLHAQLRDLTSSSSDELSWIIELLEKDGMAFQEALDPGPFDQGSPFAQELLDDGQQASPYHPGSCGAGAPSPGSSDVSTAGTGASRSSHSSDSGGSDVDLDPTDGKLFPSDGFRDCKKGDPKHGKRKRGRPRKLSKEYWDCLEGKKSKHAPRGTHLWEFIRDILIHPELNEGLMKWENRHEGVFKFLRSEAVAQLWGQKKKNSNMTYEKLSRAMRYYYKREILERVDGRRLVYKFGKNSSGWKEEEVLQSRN
The following applies: protein: recombinant; tags: N-terminal GST; dsDNA, one strand shown. The method in brief:
as §1

The target in a further experiment is CRX (Homo sapiens, UniProt O43186 1-299). The following applies: protein: recombinant; tags: N-terminal GST; dsDNA, one strand shown. A digest of the protocol: as §1
The next experiment has as its target ETV1 (Homo sapiens, UniProt P50549 1-477). The following applies: protein: recombinant; tags: N-terminal GST; dsDNA, one strand shown. The method in brief:
as §1

Chain of HSF1 (Q00613 whole entry): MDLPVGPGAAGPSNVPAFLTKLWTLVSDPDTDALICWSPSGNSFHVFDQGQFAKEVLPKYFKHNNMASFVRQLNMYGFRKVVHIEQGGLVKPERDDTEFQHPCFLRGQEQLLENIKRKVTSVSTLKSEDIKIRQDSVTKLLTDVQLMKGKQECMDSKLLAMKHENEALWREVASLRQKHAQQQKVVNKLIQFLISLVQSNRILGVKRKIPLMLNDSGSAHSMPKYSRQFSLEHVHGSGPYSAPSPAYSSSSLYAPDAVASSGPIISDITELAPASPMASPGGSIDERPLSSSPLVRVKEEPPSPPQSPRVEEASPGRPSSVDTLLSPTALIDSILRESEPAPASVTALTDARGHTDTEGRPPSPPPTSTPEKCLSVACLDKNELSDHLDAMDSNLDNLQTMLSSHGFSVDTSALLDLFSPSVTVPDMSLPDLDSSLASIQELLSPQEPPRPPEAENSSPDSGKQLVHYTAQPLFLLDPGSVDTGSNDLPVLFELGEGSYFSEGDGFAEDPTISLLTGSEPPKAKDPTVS
Chain of ELF4 (Q99607 whole entry): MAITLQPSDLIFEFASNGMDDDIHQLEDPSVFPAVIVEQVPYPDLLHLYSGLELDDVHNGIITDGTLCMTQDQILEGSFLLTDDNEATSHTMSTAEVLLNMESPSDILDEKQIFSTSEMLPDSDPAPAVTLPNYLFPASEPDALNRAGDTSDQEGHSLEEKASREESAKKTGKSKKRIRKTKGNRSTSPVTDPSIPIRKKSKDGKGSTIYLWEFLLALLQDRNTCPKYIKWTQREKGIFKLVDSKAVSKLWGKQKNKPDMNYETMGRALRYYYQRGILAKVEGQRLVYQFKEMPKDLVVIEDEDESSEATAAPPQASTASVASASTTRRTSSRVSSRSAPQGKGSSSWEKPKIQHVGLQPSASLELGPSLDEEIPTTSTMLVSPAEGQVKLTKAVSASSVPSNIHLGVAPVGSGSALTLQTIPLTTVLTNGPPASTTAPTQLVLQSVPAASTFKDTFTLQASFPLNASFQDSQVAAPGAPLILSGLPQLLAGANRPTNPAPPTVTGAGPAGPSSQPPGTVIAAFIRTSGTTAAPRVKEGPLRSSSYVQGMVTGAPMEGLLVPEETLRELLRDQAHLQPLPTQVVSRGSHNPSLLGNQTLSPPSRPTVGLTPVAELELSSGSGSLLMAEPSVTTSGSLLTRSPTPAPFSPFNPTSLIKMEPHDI
Chain of ETV5 (P41161 whole entry): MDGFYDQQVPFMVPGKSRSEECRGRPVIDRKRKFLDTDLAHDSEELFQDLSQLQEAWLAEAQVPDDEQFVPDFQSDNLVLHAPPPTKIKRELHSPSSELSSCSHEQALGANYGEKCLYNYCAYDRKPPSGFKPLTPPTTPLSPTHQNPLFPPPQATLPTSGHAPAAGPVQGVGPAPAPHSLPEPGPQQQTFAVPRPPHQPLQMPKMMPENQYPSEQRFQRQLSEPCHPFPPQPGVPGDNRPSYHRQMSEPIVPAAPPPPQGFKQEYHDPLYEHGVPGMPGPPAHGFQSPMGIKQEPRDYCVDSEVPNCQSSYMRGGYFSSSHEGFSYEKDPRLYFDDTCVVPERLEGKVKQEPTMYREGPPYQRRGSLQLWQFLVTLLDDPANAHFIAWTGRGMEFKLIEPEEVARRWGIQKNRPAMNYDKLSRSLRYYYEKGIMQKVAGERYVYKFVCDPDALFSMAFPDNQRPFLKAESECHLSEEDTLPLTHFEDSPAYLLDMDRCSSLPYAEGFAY
Chain of ELF1 (P32519 whole entry): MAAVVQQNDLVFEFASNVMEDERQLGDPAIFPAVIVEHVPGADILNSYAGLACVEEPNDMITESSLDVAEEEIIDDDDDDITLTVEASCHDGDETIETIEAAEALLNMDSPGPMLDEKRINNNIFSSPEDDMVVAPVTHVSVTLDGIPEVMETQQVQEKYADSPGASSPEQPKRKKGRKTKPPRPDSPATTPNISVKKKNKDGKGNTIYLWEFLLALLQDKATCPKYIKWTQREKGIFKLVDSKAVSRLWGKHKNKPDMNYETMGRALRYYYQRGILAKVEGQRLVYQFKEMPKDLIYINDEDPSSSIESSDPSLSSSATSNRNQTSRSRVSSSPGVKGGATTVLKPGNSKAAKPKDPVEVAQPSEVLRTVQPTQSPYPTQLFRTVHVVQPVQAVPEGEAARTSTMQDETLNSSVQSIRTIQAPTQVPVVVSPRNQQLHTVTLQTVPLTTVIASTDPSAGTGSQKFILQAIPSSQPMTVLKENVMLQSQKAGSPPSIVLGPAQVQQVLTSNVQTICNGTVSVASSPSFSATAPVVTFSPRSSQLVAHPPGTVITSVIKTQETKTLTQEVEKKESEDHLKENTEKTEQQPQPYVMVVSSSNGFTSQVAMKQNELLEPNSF
Chain of CRX (O43186 whole entry): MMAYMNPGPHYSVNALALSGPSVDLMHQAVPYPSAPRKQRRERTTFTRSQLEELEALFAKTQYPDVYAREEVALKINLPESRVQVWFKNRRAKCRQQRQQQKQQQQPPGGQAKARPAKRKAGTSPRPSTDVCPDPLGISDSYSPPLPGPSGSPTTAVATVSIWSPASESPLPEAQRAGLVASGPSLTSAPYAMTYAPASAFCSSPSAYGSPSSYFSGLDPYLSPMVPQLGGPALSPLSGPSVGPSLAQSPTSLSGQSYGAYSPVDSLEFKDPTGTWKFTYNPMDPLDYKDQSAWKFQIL
Chain of ETV1 (P50549 whole entry): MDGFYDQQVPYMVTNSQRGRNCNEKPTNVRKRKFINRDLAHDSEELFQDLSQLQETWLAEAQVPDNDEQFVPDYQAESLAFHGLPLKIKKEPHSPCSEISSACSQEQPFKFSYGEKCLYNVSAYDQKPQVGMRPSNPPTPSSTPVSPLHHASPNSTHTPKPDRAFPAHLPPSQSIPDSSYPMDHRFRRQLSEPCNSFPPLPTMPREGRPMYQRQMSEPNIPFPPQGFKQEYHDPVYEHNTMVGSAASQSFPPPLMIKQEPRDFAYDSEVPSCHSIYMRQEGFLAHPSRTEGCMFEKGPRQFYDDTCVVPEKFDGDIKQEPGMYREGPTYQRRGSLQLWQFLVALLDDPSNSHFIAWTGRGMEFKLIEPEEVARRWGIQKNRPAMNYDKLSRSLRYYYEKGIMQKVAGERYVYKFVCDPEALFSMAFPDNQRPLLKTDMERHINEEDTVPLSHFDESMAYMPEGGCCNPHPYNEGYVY
Chain of SPIB (Q01892 whole entry): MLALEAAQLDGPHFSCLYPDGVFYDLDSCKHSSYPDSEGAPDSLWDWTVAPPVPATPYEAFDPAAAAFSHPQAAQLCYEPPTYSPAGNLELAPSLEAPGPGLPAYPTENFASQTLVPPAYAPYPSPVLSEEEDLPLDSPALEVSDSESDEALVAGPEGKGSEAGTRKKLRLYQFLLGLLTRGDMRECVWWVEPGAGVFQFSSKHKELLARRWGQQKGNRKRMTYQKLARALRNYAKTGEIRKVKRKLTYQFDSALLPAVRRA

For the sequence TGATGA, the binding signal with FLI1 is 1.38 fold enrichment (6-mer frequency, TF over GST control); with ELK1 it was 1.39 fold enrichment (6-mer frequency, TF over GST control); in the experiment with GABPA, 1.46 fold enrichment (6-mer frequency, TF over GST control); with ERG, 1.28 fold enrichment (6-mer frequency, TF over GST control); with ELF1 it was 1.35 fold enrichment (6-mer frequency, TF over GST control); in the experiment with EHF, 1.32 fold enrichment (6-mer frequency, TF over GST control). Also, the binding signal in the experiment with SPI1 was 1.2 fold enrichment (6-mer frequency, TF over GST control); with SPIB it was 1.33 fold enrichment (6-mer frequency, TF over GST control); with ELK3 it was 1.28 fold enrichment (6-mer frequency, TF over GST control); in the experiment with FEV it was 1.25 fold enrichment (6-mer frequency, TF over GST control); with ETV5, 1.32 fold enrichment (6-mer frequency, TF over GST control); with HSF1, 1.16 fold enrichment (6-mer frequency, TF over GST control). For the same sequence, the binding signal with SPIC was 1.14 fold enrichment (6-mer frequency, TF over GST control); in the experiment with ELF4 it was 1.44 fold enrichment (6-mer frequency, TF over GST control); with ELK4 it was 1.46 fold enrichment (6-mer frequency, TF over GST control); with ETV2 it was 1.33 fold enrichment (6-mer frequency, TF over GST control); with ELF3 it was 1.4 fold enrichment (6-mer frequency, TF over GST control); in the experiment with CRX, 1.24 fold enrichment (6-mer frequency, TF over GST control). Moreover, the binding signal with ETV1 is 1.27 fold enrichment (6-mer frequency, TF over GST control).

The values above are taken from article PMC7862700, “An all-to-all approach to the identification of sequence-specific readers for epigenetic DNA modifications on cytosine”.
